Source: PubChem (National Center for Advancing Translational Sciences (NCATS))
3T3 cytotox – NIH 3T3 cell cytotoxicity | NIH 3T3 viability, CellTiter-Glo ATP luminescence, 48-72 h | Potency, µM (doses to about 96.7 µM), for the others: at the top dose activity change, negative = cytotoxicity, actives largely listed as inhibitors | 4.3% of 94,000 active | AID 1345082; also: nearly all actives have a fitted effect of over 55% in size
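NIH 3T3 cells at 400 cells/well received 23 nL of compound by pintool and were incubated 48 or 72 h at 37 °C. Viability was read as ATP-coupled CellTiter-Glo luminescence.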
NPR1 antag – antagonists of human natriuretic peptide receptor Npr1; P16066; HEK293 hNpr1 GloSensor cGMP, ANP-stimulated luminescence; Potency, µM (titrated, usually from 46.3 µM), for the others: at the highest dose activity change, negative = inhibition, usual class: inhibitors; 1.6% of 76,000 active; calls by dose curve; also: nearly all actives have a fitted effect of over 60% in size
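Compound pre-incubated 30 min at room temperature on GloSensor-loaded HEK293 cells stably carrying hNpr1 and the pGS-40F cGMP biosensor. Stimulation uses hNppA at 0.1 nM final; luminescence is taken at baseline and 20 min post-agonist.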
FLuc inh – Photinus pyralis luciferase inhibition; P08659; purified P. pyralis luciferase, luminescence, biochemical; Potency, µM (top dose mostly 115 µM), hits mostly inhibitors; 2.5% of 76,000 active; also: nearly all actives have a fitted effect of over 65% in size
Target sequence (P08659 whole entry, looked up): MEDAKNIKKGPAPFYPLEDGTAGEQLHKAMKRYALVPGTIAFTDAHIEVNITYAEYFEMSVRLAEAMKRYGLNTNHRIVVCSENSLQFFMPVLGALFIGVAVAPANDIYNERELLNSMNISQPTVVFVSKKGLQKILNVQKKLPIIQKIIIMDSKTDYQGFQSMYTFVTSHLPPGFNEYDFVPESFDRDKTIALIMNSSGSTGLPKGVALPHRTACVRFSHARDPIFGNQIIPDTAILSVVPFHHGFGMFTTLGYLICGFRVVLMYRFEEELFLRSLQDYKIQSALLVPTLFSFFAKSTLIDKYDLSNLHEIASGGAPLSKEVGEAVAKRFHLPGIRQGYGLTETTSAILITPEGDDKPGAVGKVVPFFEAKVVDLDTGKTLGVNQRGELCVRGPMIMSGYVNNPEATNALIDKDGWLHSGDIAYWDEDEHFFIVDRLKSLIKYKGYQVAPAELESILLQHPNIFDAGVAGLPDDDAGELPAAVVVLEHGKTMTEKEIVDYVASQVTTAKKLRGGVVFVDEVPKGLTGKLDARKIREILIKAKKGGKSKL
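Purified P. pyralis luciferase (10nM final) in 50mM Tris acetate pH 7.5, 10mM Mg acetate, 0.01% Tween-20, 0.05% BSA with 10uM D-luciferin and 10uM ATP. Compounds titrated qHTS. Luminescence imaged on CCD.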
GPT2 inh – blocks human glutamate pyruvate transaminase 2. Q8TD30. Recombinant GPT2, coupled pyruvate oxidase/HRP Amplex Red fluorescence. Potency, µM (series often up to 57.7 µM), without a hit: at the highest dose activity change, negative = inhibition, actives largely listed as inhibitors. 0.25% of 100,000 active. AID 1671188; also: nearly all actives have a fitted effect of over 60% in size
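Fluorescence of coupled pyruvate oxidase/HRP/Amplex Red system (50uM Amplex, 30 min, dark) reports pyruvate formed by GPT2. Enzyme reaction: 10ng/uL GPT2, 2mM L-alanine, 250uM a-KG, 30 min room temperature, pH 7.5; 50uM AOA control.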
HEK cytotox – kills HEK 293 cells; HEK 293 viability, ATP luminescence (CellTiter-Glo), 48-72 h; Potency, µM (doses to about 115 µM), without a hit: at the highest dose activity change, negative = cytotoxicity, most hits filed as inhibitors; 6.6% of 94,000 active; AID 1345083; also: nearly all actives have a fitted effect of over 60% in size
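HEK 293 seeded at 250 cells/well receive compound via pintool. After 48 or 72 hr at 37 degree Celsius, 5% CO2 and 95% humidity, CellTiter-Glo is dispensed and luminescence read following 10 min at room temperature.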
* marks the source's active call; other numbers are inactive results; i = inactive; ? = inconclusive; · = not tested or not shown; [ ] = another dose, or the depositor's remark. Compounds with a hit are over-represented: about 10% of the library has one in this group of screens. Unless noted, calls follow the shape of the dose curve; as a rule, active = well fitted curve in the direction sought with a large enough effect; inconclusive = small, poorly fitted or top-dose-only effect, or another doubt; inactive = no such curve, though single readings can be large; an effect the other way counts as inactive or inconclusive. % is scaled to controls: 0 for no effect and ±100 for the full control effect; potency is read from the fitted curve at half-maximal effect.

SMILES	3T3 cytotox	NPR1 antag	FLuc inh	GPT2 inh	HEK cytotox
NC(=O)[C@H](CC1CCCCC1)NC(=O)[C@@H]1CN(S(=O)(=O)c2ccccc2)CCN1C(=O)c1cccs1	25.1µM*	-5.5%	i	-18.6%	-3.6%
Cc1ccc([S+](=O)([O-])NC2CCN(c3nccc(Nc4ccccc4F)n3)CC2)cc1	39.8µM*	·	·	-11.8%	28.2µM*
O=C1N2CCCC2CN1C1CCN(Cc2ccc(C(F)(F)F)cc2)CC1 (stereo not given)	?	?	i	i	39.8µM*
COCc1cc(C[C@H]2CNCC[C@H]2CC(=O)N(C)Cc2ccccc2)no1	-4.7%[174 µM]	-1.6%[70.6 µM]	i	i	-5.7%[172 µM]
CNC(=O)c1cc(Oc2ccc(NC(=O)Nc3ccc(Cl)c(C(F)(F)F)c3)c(F)c2)ccn1	·	·	·	-11.0%	·
COCCN1CCN(C[C@@H]2C=C(C)[C@H](Cc3nnc(-c4ccc(N(C)C)cc4)o3)C[C@H]2C(C)C)CC1	?	1.8%	i	-26.9%	31.6µM*
CC(=O)NC1(C)CCN(Cc2ccc(-c3ccccc3OCc3ccccc3)cc2)C1 (stereo not given)	31.6µM*	-4.2%[70.6 µM]	?	3.6%[88.5 µM]	31.6µM*
O=C(c1cn(C2CN(Cc3ccc(F)cc3F)C2)nn1)N1CCOCC1	-6.3%	·	·	1.8%	4.8%
CCC(CC)c1nc(CN2C(=O)NC(c3ccc(OC)cc3)C3=C2COC3=O)no1 (stereo not given)	-16.4%	0.1%	i	i	-15.9%
COc1ccc(-c2nccc3c(=O)cc(N4CCOCC4)oc23)cc1OC	10µM*	-1.0%[70.6 µM]	i	2.1%[88.5 µM]	?
Oc1ccc(-c2nc(C3CC3)nc3c2CN(Cc2ccc(C(F)(F)F)cc2)CC3)cc1	?	-1.8%	i	i	89.1µM*
CN(C)c1ccc(CN2CC[C@H](c3nc4ncccc4[nH]3)C2)cc1	-9.7%[174 µM]	-7.2%[70.6 µM]	i	3.8%[88.5 µM]	-22.7%[172 µM]
CN(Cc1ccccc1)C(=O)CN1C(=O)COc2ccc(C(=O)COc3ccc(F)cc3)cc21	?	-1.4%	i	1.0%	20µM*
CC(C)CCN1CCC2(CC1)NCc1ccccc1NC2=O	i	·	·	-12.5%[88.5 µM]	-3.3%[172 µM]
C=CCNC(=O)N[C@H]1CO[C@H]2[C@@H]1OC[C@@H]2Nc1nccc(-c2ccc(OC)cc2)n1	?	-1.9%[70.6 µM]	i	-0.7%[88.5 µM]	89.1µM*
O=C(CCc1cc2n(n1)CCCN(Cc1ccccc1)C2)N1CCOCC1	i	1.6%	i	-0.5%	i
CN(C)c1ccc(CN2CCC3(C2)C(=O)N(Cc2ccccc2)c2ccccc23)cc1 (stereo not given)	?	-11.4%	i	i	35.5µM*
COCCNC(=O)[C@H]1C[C@H](Oc2cccnc2)CN1C(=O)Cc1c(C)noc1C	i	-0.2%	i	i	i
CN(Cc1cnn(-c2ccc(F)cc2)c1)c1cc(C2CC(O)C2)ncn1 (stereo not given)	?	?	i	i	28.2µM*
COCc1ccc2c(c1)c(OC(C)(C)C(=O)N1CCN(C)CC1)nn2CCC(C)C	-27.6%[138 µM]	-0.8%[70.6 µM]	i	-1.9%[88.5 µM]	?
O=C(NCC1CCCCC1)C1CCc2nc(N3CCN(C(=O)C4CCC4)CC3)sc2C1 (stereo not given)	-10.8%	7.6%	i	i	-38.4%
Cc1cccc(CC(=O)N2CCC(N3CC4CC(C3)[C@H]3CCCC(=O)N3C4)CC2)c1 (stereo not given in full)	0.5%	4.8%	i	i	6.3%
CCCN(C)C(=O)CC1Sc2ncccc2N(CCC)C1=O (stereo not given)	-19.1%	0.1%	i	0.6%	-26.2%
Cn1ccnc1CN1C(=O)CO[C@H](c2ccc(NC(=O)c3ccc(C(F)(F)F)cc3)cc2)[C@H]1CO	-25.2%	13.6%	35.5µM*	?	-25.7%
CCCCN1C(=O)[C@@H]2C[C@@H](O)CN2C2(CN(Cc3cnc4ccccc4c3)C2)C1=O	-0.3%[174 µM]	2.1%[70.6 µM]	i	i	1.6%[172 µM]
SMILES	3T3 cytotox	NPR1 antag	FLuc inh	GPT2 inh	HEK cytotox
COCC(=O)N[C@H]1C[C@@H](Cc2cc(-c3ccc(OC)cc3)on2)C1(C)C	56.2µM*	-13.9%[70.6 µM]	?	?	35.5µM*
CN1CCC(NC(=O)C2(C)CCCc3cnc(NCc4ccccc4)nc32)CC1 (stereo not given)	-27.5%[138 µM]	0.0%[70.6 µM]	i	i	?
CCOC(=O)C(Cc1cccc(N2CCN(C(=O)c3c(Cl)cccc3Cl)CC2)c1F)OC (stereo not given)	?	·	·	·	79.4µM*
O=C1[C@H]2CN(Cc3ccc(Br)cc3)C[C@H]2C(=O)N1Cc1ccc2c(c1)OCO2	?	?	i	i	?
Cc1ccc(-n2c(C3CCN(C(=O)c4ccc(F)c(F)c4)CC3)n[nH]c2=O)cc1	10µM*	2.3%	i	i	11.6%
COc1ccc(-c2cc(N3CCC(NC(=O)c4ccc(OC)c(F)c4)CC3)n[nH]2)cc1	-16.4%	-11.1%	i	i	-13.1%
O=C(c1cccc(Cl)c1)N1CCC(C(=O)N2CCC(c3nc4ccncc4[nH]3)C2)CC1 (stereo not given)	-18.5%	·	·	i	-3.6%
Cc1cc(Cn2cc3c4c(cccc42)[C@H](CC(C)C)N[C@H](C(=O)NC2CCC2)C3)no1	?	3.6%[70.6 µM]	i	2.6%[88.5 µM]	79.4µM*
CN(Cc1ccc(-n2cccn2)cc1)CC1CCN(CCc2ccc(F)cc2)CC1	?	-7.0%	i	-12.0%	?
O=C1Nc2ccccc2CN(Cc2ccc(F)cc2)C12CCNCC2	?	·	·	2.6%	39.8µM*
CN1C(=O)CO[C@H](c2ccc(NC(=O)Nc3ccc(F)cc3)cc2)[C@H]1CO	-6.9%[174 µM]	-1.0%[70.6 µM]	i	-6.7%[88.5 µM]	?
COc1ccccc1C(=O)N1CCC(n2cc(-c3nc(-c4ccccc4)no3)nn2)C1 (stereo not given)	?	12.6µM*	31.6µM*	2.2%	28.2µM*
O=C(NC1CCOCC1)c1cc(-c2ccccc2F)cc2c1OCCN2Cc1cccnc1	-26.1%	2.0%	i	-4.3%	?
CSc1ccc(-c2cccc(C(=O)NCC(=O)NCc3cccc(C(F)(F)F)c3)c2)cc1	?	·	·	i	39.8µM*
O=[S+]([O-])(NC1CCN(c2ccnc3ccnn23)CC1)c1cccc(C(F)(F)F)c1	?	·	·	-15.1%	44.7µM*
O=c1cc(-c2cccnc2)oc2c(NCCc3ccccn3)nccc12	35.5µM*	1.0%[70.6 µM]	?	1.1%[88.5 µM]	?
CC1=C[C@@H](CN(C)C)[C@H](C(C)C)C[C@H]1Cc1nc2c(C)cccc2[nH]1	89.1µM*	4.3%[70.6 µM]	i	-3.1%[88.5 µM]	100µM*
COc1ccc(-c2cnc3[nH]cc(CC(=O)Nc4ccc(F)c(Cl)c4)c3c2)cc1	31.6µM*	-23.0%[70.6 µM]	i	?	?
CC(C)C[C@@H]1N[C@H](C(=O)N2CCC(NC(=O)c3ccccc3)CC2)Cc2c[nH]c3cccc1c23	-21.8%	-3.3%	i	-9.5%	-16.6%
COc1cncc(Nc2cnc3ccc(-c4ccccc4OC)nn23)c1	?	?	i	?	?
Cc1ccnc(N2CCN(C3CCC4(CCNCC4)CC3)CC2)c1	?	0.4%	i	-12.0%	44.7µM*
